Molecules are shown by their SMILES. Inconclusive results are not listed. Values without a mark were called inactive. Activity calls are given as the source filed them. Calls come from the whole dose curve; as a rule, active = well fitted inhibition curve with a large enough effect; inconclusive = small, poorly fitted or top-dose-only effect; inactive = no such curve, though single readings can be large or run the other way.
% is set by controls: 0 for no effect and ±100 for the full control effect; potency is the fitted concentration of half-maximal effect.

This assay deals with Glutaminase kidney isoform, mitochondrial (Homo sapiens) (UniProt O94925). Kind of assay: qHTS for Inhibitors of Glutaminase (GLS): LOPAC Validation (AID 624146).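 For activity change, negative = inhibition: glutamate product detected by oxidase and peroxidase coupled Amplex red fluorescence gain.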 Note: nearly all actives have a fitted effect of over 60% in size. The settings on record: glutaminase enzyme activity inhibition; series mostly up to 46.1 µM; activity change, negative = inhibition: at the top concentration. The source says: Glutaminase (GLS) catalyzes the hydrolysis of glutamine into glutamate and ammonia. It plays a critical role in glutaminolysis, which is an important energy source for proliferating cells. It was shown that c-Myc, an oncogenic transcription factor known to regulate microRNAs and to stimulate cell proliferation, increases glutamine metabolism by stimulating the expression of GLS via direct suppression of miR23a and miR23b.
Glutaminase kidney isoform, mitochondrial (Homo sapiens), sequence (O94925 whole entry, looked up, canonical isoform): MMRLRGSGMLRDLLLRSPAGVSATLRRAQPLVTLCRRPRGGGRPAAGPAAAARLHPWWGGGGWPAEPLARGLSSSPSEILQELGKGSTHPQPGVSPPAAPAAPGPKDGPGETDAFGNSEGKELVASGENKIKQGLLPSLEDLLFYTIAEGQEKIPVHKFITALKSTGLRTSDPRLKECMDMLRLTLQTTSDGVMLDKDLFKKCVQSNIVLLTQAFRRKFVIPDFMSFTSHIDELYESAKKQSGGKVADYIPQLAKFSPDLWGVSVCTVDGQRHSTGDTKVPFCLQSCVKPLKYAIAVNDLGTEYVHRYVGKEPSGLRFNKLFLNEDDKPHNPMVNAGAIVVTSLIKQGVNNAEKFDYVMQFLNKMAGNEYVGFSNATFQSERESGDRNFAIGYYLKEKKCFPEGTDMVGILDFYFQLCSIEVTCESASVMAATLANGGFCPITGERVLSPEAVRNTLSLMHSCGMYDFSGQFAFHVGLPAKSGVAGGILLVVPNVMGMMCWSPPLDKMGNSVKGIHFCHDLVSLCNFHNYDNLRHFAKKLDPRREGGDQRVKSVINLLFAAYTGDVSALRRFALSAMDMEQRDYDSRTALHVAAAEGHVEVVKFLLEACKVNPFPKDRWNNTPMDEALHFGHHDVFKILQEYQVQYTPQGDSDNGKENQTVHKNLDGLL
GLS is also thought to play a pathogenic role on HAD using a human HIV-1 infected macrophage system. […] GLS inhibition limits glutamate release and provides neuroprotection against HIV-1 infected macrophages.
The overall goal of this project is to identify small molecule inhibitors of GLS through quantitative high throughput screening (qHTS) of the MLSMR. A validated potent and selective inhibitor can be used as a tool molecule to further study the pharmacology of its target as well as explore its potential therapeutic application in cancer and inflammatory neurological disorders, such as HIV1-associated dementia (HAD) and multiple sclerosis.
NIH Chemical Genomics Center [NCGC]
NIH Molecular Libraries Probe Centers Network [MLPCN]
Assay Submitter (PI): Barbara S. Slusher, Johns Hopkins University
Three 3 uL of hKGA is dispensed into black well 1536-well plates in 45 mM KH2PO4 (pH 8.2), 0.02% Tween-20. Then 23 nL of compounds are added through pin tool transfer. To this, 1 uL of 1mM L-Glutamine and 1 uL of a solution of L-Glutamateoxidase, HRP, Amplex red are added. Plate is centrifuged for 25 sec before an initial fluorescence read is obtained on the ViewLux, after 30 min of RT incubation, the final read is taken on the ViewLux.
(In qHTS, concentration-response curves come from the screen itself.)
Turning to `C[C@@H]1O[C@@H](O[C@H]2C[C@@H](O)[C@]3(CO)[C@H]4[C@H](O)C[C@]5(C)[C@@H](C6=CC(=O)OC6)CC[C@]5(O)[C@@H]4CC[C@]3(O)C2)[C@H](O)[C@H](O)[C@H]1O`, the “activity change, negative = inhibition” value is -6.77%.

Take `CCCN1CCC[C@@H]2Cc3[nH]ncc3C[C@H]21`: the Potency entry was “inactive”. For the compound `C=C(C)[C@H]1Cc2c(ccc3c2O[C@@H]2COc4cc(OC)c(OC)cc4[C@@H]2C3=O)O1`, the Potency is 11.2 µM (active). Take `O=c1[nH]c2ccccc2n1C1CCN(CCCC(c2ccc(F)cc2)c2ccc(F)cc2)CC1`: the “activity change, negative = inhibition” value was -8.93%.

As to `Cc1cccc(C)c1NC1=NCCCS1`, the “activity change, negative = inhibition” value was 16.3%. With `COc1ccccc1N1CCNCC1`, the “activity change, negative = inhibition” value is -1.01%. As for `O=c1[nH]c2ccccc2n1CCCN1CCC(n2c(=O)[nH]c3cc(Cl)ccc32)CC1`, the “activity change, negative = inhibition” value is -22.4%. As for `CC(=O)[C@H]1CC[C@H]2[C@@H]3CC[C@H]4C[C@H](O)CC[C@]4(C)[C@H]3C(=O)C[C@]12C`, the “activity change, negative = inhibition” value was -5.36%.

As for `CC(O)(CS(=O)(=O)c1ccc(F)cc1)C(=O)Nc1ccc(C#N)c(C(F)(F)F)c1` (stereo not given), the “activity change, negative = inhibition” value is -8.23%. For the compound `Cc1cccc(C)c1NC(=O)CN1CCCC1=O`, the “activity change, negative = inhibition” value was -31.7%. On to `CCCN1CCC[C@@H]2Cc3nc(N)ncc3C[C@H]21`, for which the “activity change, negative = inhibition” value was -9.55%. Take `N#CC(C#N)=Cc1ccc(O)c(O)c1`: the Potency is 0.355 µM (active). Consider `Cc1ncc(CNC(=O)N(CCCl)N=O)c(N)n1`, for which the “activity change, negative = inhibition” value was -20.4%. Turning to `NCC(O)c1ccc(O)cc1` (stereo not given), the “activity change, negative = inhibition” value is -17.1%. With `NN=C(N)N`, the Potency entry was “inactive”.

On to `CC(=O)[C@H]1CC[C@H]2[C@@H]3CC[C@H]4C[C@](C)(O)CC[C@]4(C)[C@H]3CC[C@]12C`, for which the “activity change, negative = inhibition” value was -3.06%. Consider `CCCC(C)(COC(N)=O)COC(=O)NC(C)C` (stereo not given), for which the “activity change, negative = inhibition” value was 4.1%. With `COC[C@H]1OC(=O)c2coc3c2[C@@]1(C)C1=C(C3=O)C2CCC(=O)[C@@]2(C)C[C@H]1OC(C)=O` (stereo not given in full), the Potency was 11.2 µM (active). In the case of `COc1ccc(C(CN(C)C)C2(O)CCCCC2)cc1` (stereo not given), the “activity change, negative = inhibition” value is 10.3%.

For the compound `Nc1ccncc1`, the “activity change, negative = inhibition” value is -5.98%. The same measure, in the same setting: then `c1ccc2c(c1)OCC(C1=NCCN1)O2` (stereo not given), with -43.2%; and `NCC(CC(=O)O)c1ccc(Cl)cc1` (stereo not given), with 1.27%. With `O=C1NCN(c2ccccc2)C12CCN(CC1COc3ccccc3O1)CC2` (stereo not given), the “activity change, negative = inhibition” value was -12.4%. Same read-out and setting: next, `c1ccc(C2CC2)c(OCC2=NCCN2)c1`: -1.17%; `NCC1(CC(=O)O)CCCCC1`: -1.05%.

(Values after PubChem BioAssay (NCATS).)
